# Data reported in PubChem BioAssay AID624296 (National Center for Advancing Translational Sciences (NCATS), 2012).
# About 9,900 (2.8%) of roughly 350,000 compounds were called active. About 15% were inconclusive and are not listed. What follows is part of a selection rich in actives, with near analogues and random picks from the rest. A number with no mark means an inactive call. Calls come from the whole dose curve; as a rule, active = well fitted activation curve with a large enough effect; inconclusive = small, poorly fitted or top-dose-only effect; inactive = no such curve, though single readings can be large or run the other way.
# Experiment: A quantitative high throughput screen for small molecules that induce DNA re-replication in MCF 10a normal breast cells. For activity, positive = re-replication: % of control where 0% means no effect. Note: nearly all actives have a fitted effect of over 50% in size.
# Conditions: MCF 10A DNA re-replication, Hoechst nuclear intensity, 48 h; series mostly up to 46.1 µM; activity, positive = re-replication: at the top concentration
# Potency is the fitted concentration of half-maximal effect.
SMILES,Potency,"activity, positive = re-replication"
O=C1NC(c2ccccc2)Cc2ccncc21 (stereo not given),,1.31%
Cc1ccc(C(CC(=O)O)NC(=O)c2ccc(S(=O)(=O)N3CCCC3)cc2)cc1 (stereo not given),,-3.45%
Cc1ccc(SCc2c(C(=O)N/N=C/C3CC=CCC3)nnn2-c2nonc2N)cc1 (stereo not given),,-2.37%
CCc1ccc2c(c1)C1(NN=C(c3ccccc3)S1)C(=O)N2 (stereo not given),18.4 µM (active),
CCc1ccccc1NC(=O)CN(C)C(=O)c1cc(C2CC2)nn1-c1ccccc1,,11.7%
COc1ccc(C(=O)Nc2ccc(N3CCC(C)CC3)cc2)cc1Br,,-4.31%
CC1=Nn2c(nnc2-c2ccccc2)SC1,,-3.17%
CCc1ccc(C(=O)C(C)OC(=O)CN2C(=O)NC3(CCCC3)C2=O)cc1 (stereo not given),,5.71%
CCOc1ccc(S(=O)(=O)N2CCN(C(=O)c3oc4ccccc4c3C)CC2)cc1,,4.12%
COc1ccc(N(C(=O)c2snc(C(N)=O)c2N)C(C(=O)NC2CCCC2)c2ccc(C)o2)c(OC)c1 (stereo not given),20.6 µM (active),
Cc1cccc(C(=O)N[C@H](C(=O)NCc2cccs2)C(C)C)c1,,1.53%
N#Cc1c(/N=C/N2CCCC2)oc(-c2ccccc2)c1-c1ccccc1,9.2 µM (active),
Cc1cc(C(=O)N/N=C/c2ccccc2[N+](=O)[O-])c(C)o1,,-4.32%
Cc1ccc(S(=O)(=O)Nc2ccc3c(c2)C(=O)N([C@H](C)CO)C[C@@H](C)[C@@H](CN(C)C(=O)Nc2cccc4ccccc24)O3)cc1,,5.8%
Cc1cc(C)cc(NC(=O)C(c2ccccc2)N2CCN(CC(=O)N3CCCC3)CC2)c1 (stereo not given),,0.469%
Cc1cnc(NC(=O)c2ccc(Cl)nc2)s1,,0.739%
Cc1[nH]c2ccccc2c1SCC(=O)Nc1nccs1,0.651 µM (active),
CCN1CCN(CCNC(=O)c2ccc3c(c2)NC(=O)/C(=C\c2ccc(OC)c(OC)c2)S3)CC1,,1.79%
CCOC(=O)c1ccccc1NS(=O)(=O)c1c(C)nc2sccn2c1=O,,-0.74%
O=C(CN1C(=O)NC(Cc2c[nH]c3ccccc23)C1=O)Nc1ccccc1C(F)(F)F (stereo not given),,3.41%
CC(C)OC(=O)CN1C(=O)c2ccccc2C1=O,,14.7%
CC(=O)Nc1ccc(OCC(=O)NCc2ccc(C)cc2)cc1,1.16 µM (active),
Cc1cc(NC(=O)CSc2nnc(-c3ccco3)n2N)no1,,0.431%
CC(OC(=O)c1c(F)cccc1F)C(=O)NCCC1=CCCCC1 (stereo not given),,8.71%
Cc1cc(C)cc(OCc2nnc(SCC(=O)Nc3ccccc3)o2)c1,,-182% [at 0.0737 µM]

SMILES,Potency,"activity, positive = re-replication"
COc1ccccc1N1CC(C(=O)Nc2ccc(S(=O)(=O)N3CCOCC3)cc2)CC1=O (stereo not given),,-0.803%
O=C(Nc1ccc2oc(-c3ccc4ccccc4c3)nc2c1)c1cccs1,5.17 µM (active),
CCOc1ccccc1-c1cc(C(=O)N2CCOCC2)c2ccccc2n1,,-1.36%
O=C(/C=C/c1ccccc1)c1ccccc1O,20.6 µM (active),
CCC1=Nc2cc(C(=O)NCCCN3CCOCC3)ccc2Sc2ccc(Br)cc21,,26.8%
CCOC(=O)c1sc(NC(=O)COc2ncnc3ccccc23)c(C(=O)OCC)c1C,,25.7%
CC(=O)Nc1ccc(NC(=O)C(C)OC(=O)c2ccccc2C(=O)c2ccc(Cl)c([N+](=O)[O-])c2)cc1 (stereo not given),16.4 µM (active),
FC(F)(F)c1cc(-c2cccs2)nc(NCc2ccco2)n1,,13.3%
CCOC(=O)c1cnc(SCC(=O)Nc2ccccc2C(=O)OC)nc1N,,16.1%
CCC1=NN2C(=N)/C(=C/c3cc(C)n(-c4ccccc4)c3C)C(=O)N=C2S1,,11.7%
CCN(CC)c1ccc(/C=N/Nc2nc(C)cc(C)n2)c(O)c1,18.4 µM (active),
Cc1ccc(-c2cc(=O)c3ccc(Cl)cc3[nH]2)cc1,,-6.12%
O=C(c1cc2ccccc2o1)N1CCN(S(=O)(=O)c2ccc(Cl)s2)CC1,,14.5%
NC(=O)c1c(Nc2nc3c(F)cccc3s2)sc2c1CCCC2,20.6 µM (active),
Cn1c(=O)[nH]c2c(c(C(=O)O)nn2C)c1=O,,0.839%
O=C(N/N=C/c1sc(N2CCCCC2)nc1-c1cccs1)c1cccnc1,0.461 µM (active),
CC(C)(C)NS(=O)(=O)NC(=O)C1=C(N2CCCC2)COC1=O,,11.9%
Cc1cc(C)cc(NC(=O)CN2C(=O)c3ccccc3C2=O)c1,,-6.92%
CC(C)[C@@H](C(=O)OCC(=O)c1ccc2c(c1)NC(=O)CO2)N1C(=O)c2ccccc2C1=O,,14.5%
CC(C)(C)c1nnc2sc(SCC(O)=C(C#N)c3nc4ccccc4[nH]3)nn2c1=O,,-7.27%
Cn1cccc1C(=O)OCC(=O)NCCc1ccccc1,,-4.88%
COc1ccc(/C=N/NC(=O)c2ccccc2)cc1OS(=O)(=O)c1ccccc1,20.6 µM (active),
CCC1(C)Cc2c(sc3nc(SC)[nH]c(=O)c23)CO1 (stereo not given),,-1.6%
CC(C)C(NC(=O)c1c(F)cccc1F)C(=O)NNC(=O)c1ccccc1 (stereo not given),,5.67%
O=C(COC(=O)COc1ccccc1F)Nc1cccc(S(=O)(=O)N2CCCCC2)c1,,-4.89%
